Compounds with a hit are over-represented: about 4% of the library has one in this group of screens.
TROY NFkB inh: inhibitors of TROY-dependent NF-kB signaling; Q293 LMP1-TROYcd NF-kB luciferase reporter, 4 h; inhibition, % at 10 µM; hit rate 0.98% among 360,000; AID 1347056;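 active means compounds whose plate-normalised and pattern-corrected inhibition of the luciferase reporter signal at the single screening dose is 50% or more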
Peg3 promoter: reduces Peg3 promoter-driven luciferase expression in HeLa; HeLa PEG-Prom luciferase reporter, luminescence, overnight; inhibition, % at 20 µM; hit rate 1.7% among 360,000; AID 588405;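 active means inhibition of at least 50% at 20 µM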
HIF-2a inh: HIF-2a inhibition; hit rate 0.72% among 360,000; inhibition, % at 18.8 µM; 786-0 RCC cells HIF-2a reporter, luciferase luminescence, overnight;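 active means inhibition of the luminescence signal of 40% or more relative to plate controls, in a single-dose primary screen at 18.75 µM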
TWEAK Fn14 block: TWEAK-Fn14 signaling inhibition. TWEAK-stimulated Fn14 reporter cells, luciferase luminescence, 8 h. inhibition, % at 10 µM. hit rate 2% among 360,000; in the data active means inhibition above about 50%
KKLEB cytotox: CF airway cell cytotoxicity counter-screen. KKLEB CF airway cells viability, ATPlite luminescence, overnight; active compounds read low; cells stimulated with P. aeruginosa culture filtrate. activity change (cytotoxicity), % at 5 µM. hit rate 0.36% among 360,000;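 active means corrected activity change at or below -50% at 5 µM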
CF NFkB block: inhibitors of cystic fibrosis induced NF-kB; KKLEB NF-kB-GFP reporter, PAF-induced, GFP fluorescence overnight; inhibition, % at 5 µM; hit rate 0.86% among 360,000;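 active means at least 50% inhibition at 5 µM, scaled per plate between neutral and stimulator controls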;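 further: PAF is a Pseudomonas aeruginosa culture filtrate used as stimulus; plate controls were PAF-stimulated DMSO wells for no effect and unstimulated DMSO wells for full effect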
The depositor's hits bear a star.

Screening CCCn1c(SCC(=O)c2c(N)n(C3CC3)c(=O)[nH]c2=O)nc2cc(S(N)(=O)=O)ccc21 returned TROY NFkB inh 15.1, Peg3 promoter -14.6, HIF-2a inh 3.0, TWEAK Fn14 block 9.5, KKLEB cytotox 13.5 and CF NFkB block 9.7.
CN(C)CCCNC(=O)C[C@H]1C[C@H](C(=O)N2CCCCC2)[C@@]2(CCc3ccccc3)c3[nH]c4cc(-c5ccco5)ccc4c3CCN2C1=O was read as TROY NFkB inh 8.9, Peg3 promoter 95.1*, HIF-2a inh -15.5, TWEAK Fn14 block -21.2, KKLEB cytotox -34.6 and CF NFkB block 30.7.
`CCN1/C(=C/c2sc(-c3ccccc3C)c[n+]2C)Sc2ccccc21` gave TROY NFkB inh 46.7, Peg3 promoter 37.8, HIF-2a inh -75.6, TWEAK Fn14 block 63.3*, KKLEB cytotox -35.7 and CF NFkB block 33.7.
`COc1cccc(CC(=O)Nc2ncc(C)s2)c1` gave TROY NFkB inh -17.5, Peg3 promoter -12.3, HIF-2a inh -14.5, TWEAK Fn14 block 26.2, KKLEB cytotox 11.0 and CF NFkB block -14.4.
COCc1nnc(NC(=O)c2ccc(S(=O)(=O)N3CCCc4ccccc43)cc2)o1 was read as TROY NFkB inh 14.0, Peg3 promoter 19.5, HIF-2a inh 23.1, TWEAK Fn14 block 21.3, KKLEB cytotox -13.3 and CF NFkB block 11.9.
O=C1C(NS(=O)(=O)c2cccs2)=C(N2CCN(c3ccccc3)CC2)C(=O)c2ccccc21 was read as TROY NFkB inh -17.1, Peg3 promoter -49.1, HIF-2a inh -115.4, TWEAK Fn14 block 3.5, KKLEB cytotox -0.6 and CF NFkB block 4.9.
For CCS(=O)(=O)c1nc(S(=O)(=O)c2ccc(C)cc2)c(NCCN2CCOCC2)s1 the results were TROY NFkB inh -13.2, Peg3 promoter 15.0, HIF-2a inh 7.9, TWEAK Fn14 block 32.5, KKLEB cytotox 1.6 and CF NFkB block -4.2.
Screening O=C1/C(=C\c2cc([N+](=O)[O-])ccc2O)SC(=S)N1Cc1ccc(Cl)cc1 returned TROY NFkB inh 52.7*, Peg3 promoter 97.5*, HIF-2a inh -17.8, TWEAK Fn14 block 72.4*, KKLEB cytotox -41.3 and CF NFkB block 11.0.
COC(=O)[C@H](Cc1ccccc1)NC(=O)NCC1CCCO1 (some centres undefined) was read as TROY NFkB inh -11.8, Peg3 promoter 14.6, HIF-2a inh 4.3, TWEAK Fn14 block 2.5, KKLEB cytotox 2.4 and CF NFkB block -13.4.
Cc1[nH]c2c(C)cccc2c1CCNC(=O)c1ccc2c(c1[N+](=O)[O-])C(=O)c1ccccc1C2=O was read as TROY NFkB inh -9.8, Peg3 promoter 102.5*, HIF-2a inh -10.1, TWEAK Fn14 block 20.2, KKLEB cytotox -3.9 and CF NFkB block -7.1.
For COc1ccc(/C=C2/C(=O)ON=C2c2ccccc2)cc1OC the results were TROY NFkB inh -36.6, Peg3 promoter 30.6, HIF-2a inh 41.2*, TWEAK Fn14 block -8.7, KKLEB cytotox -8.4 and CF NFkB block 7.0.
For CCOC(=O)Cc1csc(NC(=O)/C=C/c2ccccc2Cl)n1 the results were TROY NFkB inh -40.8, Peg3 promoter -38.9, HIF-2a inh -14.8, TWEAK Fn14 block 0.6, KKLEB cytotox 7.0 and CF NFkB block 22.1.
O=C(NC(=S)Nc1nc2ccccc2s1)c1cccs1 was read as TROY NFkB inh 0.4, Peg3 promoter -224.5, HIF-2a inh -232.0, TWEAK Fn14 block 29.5, KKLEB cytotox -56.2* and CF NFkB block -11.8.
Screening COc1ccc(-c2oc(NC(=O)CSc3ncn[nH]3)c(C#N)c2-c2ccc(OC)cc2)cc1 returned TROY NFkB inh 19.3, Peg3 promoter 30.5, HIF-2a inh 7.1, TWEAK Fn14 block 21.6, KKLEB cytotox 2.2 and CF NFkB block 41.6.
`CN(Cc1ccc(OC(F)F)cc1)C(=O)c1cccc(S(=O)(=O)N2CCN(c3ccccc3)CC2)c1` gave TROY NFkB inh 36.9, Peg3 promoter 25.3, HIF-2a inh 14.5, TWEAK Fn14 block 72.8*, KKLEB cytotox 17.8 and CF NFkB block -9.8.
For c1ccc2cc(OCc3nc4ccccc4[nH]3)ccc2c1 the results were TROY NFkB inh -45.5, Peg3 promoter -258.0, HIF-2a inh -237.6, TWEAK Fn14 block 10.8, KKLEB cytotox -11.3 and CF NFkB block 1.8.
`Cc1ccc(NC(=O)N/C=C/c2ccco2)cc1C` gave TROY NFkB inh -23.3, Peg3 promoter -21.8, HIF-2a inh -5.2, TWEAK Fn14 block -2.9, KKLEB cytotox 2.7 and CF NFkB block -7.8.
For O=c1ccc(C(F)(F)F)cn1Cc1cc(=O)n2cc(Br)ccc2n1 the results were TROY NFkB inh 12.7, Peg3 promoter -3.1, HIF-2a inh -8.9, TWEAK Fn14 block 8.7, KKLEB cytotox -4.2 and CF NFkB block -0.6.
`CC(C)c1nc(=S)n(-c2ccccc2)[nH]1` gave TROY NFkB inh 67.7*, Peg3 promoter 14.9, HIF-2a inh 12.6, TWEAK Fn14 block 22.5, KKLEB cytotox -1.9 and CF NFkB block 9.2.
Screening O=C(CSc1nnc2scc(-c3ccccc3)n12)Nc1nsc(-c2ccccc2)n1 returned TROY NFkB inh 34.6, Peg3 promoter 3.3, HIF-2a inh 1.7, TWEAK Fn14 block 22.5, KKLEB cytotox 10.8 and CF NFkB block -20.8.
`Cc1ccsc1/C=C/c1ccc2cccc(O)c2n1` gave TROY NFkB inh -54.9, Peg3 promoter 80.4*, HIF-2a inh -127.8, TWEAK Fn14 block -4.6, KKLEB cytotox -20.2 and CF NFkB block 5.0.
`O=C(Nc1ccc(Cl)cc1)Nc1cccc2nsnc12` gave TROY NFkB inh 29.3, Peg3 promoter -114.1, HIF-2a inh -308.9, TWEAK Fn14 block 55.9*, KKLEB cytotox -0.6 and CF NFkB block 44.1.
COC(=O)c1ccc(Cn2cnc3cnccc32)cc1 was read as TROY NFkB inh 1.1, Peg3 promoter 9.7, HIF-2a inh 15.0, TWEAK Fn14 block -7.8, KKLEB cytotox -1.6 and CF NFkB block 6.5.
For COc1ccc(-c2nn(-c3ccccc3)cc2/C=N/NC(N)=S)cc1OC the results were TROY NFkB inh 11.9, Peg3 promoter -16.0, HIF-2a inh -31.5, TWEAK Fn14 block 69.4*, KKLEB cytotox -10.0 and CF NFkB block 31.4.
`COC(=O)[C@@]1(Cc2ccccc2)[C@@H]2C(=CC(=O)[C@H]2CC(=O)C(=O)N(C)C)CN1C(=O)c1ccccc1` gave TROY NFkB inh 8.4, Peg3 promoter 8.7, HIF-2a inh 67.8*, TWEAK Fn14 block 36.8, KKLEB cytotox 14.3 and CF NFkB block 14.1.
COc1cc(-c2cnc3c(NC=O)cc(-c4ccc(S(C)(=O)=O)cc4)cn23)cc(OC)c1OC was read as TROY NFkB inh 0.0, Peg3 promoter 23.1, HIF-2a inh 12.7, TWEAK Fn14 block -12.8, KKLEB cytotox -11.2 and CF NFkB block 26.8.
COc1ccccc1-c1ccc2c(c1)C(C)(Cc1ccc(Cl)c(Cl)c1)C(=O)N2 (centres undefined) was read as TROY NFkB inh 1.6, Peg3 promoter 13.7, HIF-2a inh -20.6, TWEAK Fn14 block 17.9, KKLEB cytotox 2.1 and CF NFkB block 37.6.
Nc1nc(CSc2nc3ccccc3s2)nc(N2CCOCC2)n1 was read as TROY NFkB inh 12.2, Peg3 promoter -11.1, HIF-2a inh -22.7, TWEAK Fn14 block -16.5, KKLEB cytotox -7.8 and CF NFkB block 9.5.
